Most compounds without a hit are left out; they make up all but 0.63% or so of the library.
DUSP1 inh: MKP-1 phosphatase inhibitors, primary screen, biochemical, in vitro; inhibition, %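 (compounds tested at a single concentration somewhere between 10 and 100 µM)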; 65,000 tested, 0.15% active; recombinant MKP-1, OMFP hydrolysis fluorescence; Dual specificity protein phosphatase 1 (Homo sapiens), P28562;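 active means inhibition above about 50%, limit read from the data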;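 further: 0% = DMSO max control wells and 100% = wells with enzyme stopped by NaOH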
Target sequence (P28562 whole entry, looked up): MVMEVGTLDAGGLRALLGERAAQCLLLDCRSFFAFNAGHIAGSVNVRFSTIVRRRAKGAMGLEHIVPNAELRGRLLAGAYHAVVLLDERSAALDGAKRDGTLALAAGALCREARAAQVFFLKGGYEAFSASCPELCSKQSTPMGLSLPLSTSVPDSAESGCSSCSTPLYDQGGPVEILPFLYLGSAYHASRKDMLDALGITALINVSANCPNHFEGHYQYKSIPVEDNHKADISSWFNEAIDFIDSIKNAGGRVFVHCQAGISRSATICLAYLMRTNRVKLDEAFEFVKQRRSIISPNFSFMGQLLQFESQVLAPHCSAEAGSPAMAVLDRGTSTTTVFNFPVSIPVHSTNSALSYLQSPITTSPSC
LYP act: LYP phosphatase activators, primary screen, biochemical, DiFMUP fluorescence, 2 µM | Tyrosine-protein phosphatase non-receptor type 22 (Homo sapiens), Q9Y2R2 | recombinant LYP; 0 = plate median, 100 = signal doubled | activation, % at 2 µM | 96,000 tested, 0.11% active | AID 697, 2007;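 active means activation at 2 µM above a set limit, the mean plus 5 SD, cut at about 37% in these data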
Cdc25B inh: inhibitors of Cdc25B phosphatase catalytic domain, primary screen, biochemical, OMFP fluorescence | M-phase inducer phosphatase 2 (Homo sapiens), P30305 | recombinant Cdc25B, OMFP fluorescence Ex485/Em525 | inhibition, %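 (compounds tested at 10 µM final in the well)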 | 65,000 tested, 0.1% active; in the data active means inhibition above about 50%
FXIIa inh mix: human factor XIIa inhibitors, primary screen, biochemical, pooled compound mixtures, fluorogenic substrate; inhibition, % at 5 µM; AID 684, 2007; purified FXIIa; 62,000 tested, 0.2% active; Coagulation factor XII (Homo sapiens), P00748;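 further: 0% = enzyme without compound and 100% = no enzyme blank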
PTPN22 inh 2: PTPN22 phosphatase inhibitors, primary screen, biochemical, DiFMUP fluorescence, 2 µM; AID 640, 2007; 96,000 tested, 0.21% active; Tyrosine-protein phosphatase non-receptor type 22 (Homo sapiens), Q9Y2R2; inhibition, % at 2 µM; recombinant LYP catalytic domain;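 active means inhibition at 2 µM at or above a set limit, the screen mean plus 3 SD, cut at about 24% in these data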;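 further: 0% = DMSO with enzyme and 100% = enzyme fully blocked by orthovanadate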
FXIa inh mix: FXIa protease inhibitors in compound pools, primary screen, biochemical, 10-compound mixtures | 62,000 tested, 0.19% active | inhibition, % at 5 µM | purified FXIa, fluorogenic substrate, pooled mixtures | Coagulation factor XI (Homo sapiens), P03951 | AID 680, 2007;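 further: each value is inhibition by a whole ten-compound pool holding the compound; 0% = enzyme with no mixture and 100% = wells lacking enzyme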
Numbers without * were called inactive; . = not tested or not shown. Unless noted, no stated cut-off is given here; in the data, active means inhibition above about 20% (passing the limit was not always enough); inactive means the rest.

SMILES | DUSP1 inh | LYP act | Cdc25B inh | FXIIa inh mix | PTPN22 inh 2 | FXIa inh mix
Cn1c(SCC(=O)NCc2ccc3c(c2)OCO3)nnc1C1COc2ccccc2O1 (stereo unspecified) | 10.0 | 5.3 | -4.4 | -19.1 | -6.9 | 9.9
Cc1ccc2nc(NC(=O)c3cccc(-c4cc5ccccc5oc4=O)c3)sc2c1 | . | -22.4 | . | . | 26.3* | .
O=S(=O)(Nc1cccnc1)c1cccs1 | -2.5 | 2.3 | -3.0 | 4.8 | -2.7 | 44.9*
CC(C)C(NC(=O)c1ccccc1NC(=O)c1ccco1)C(=O)O (stereo unspecified) | 12.0 | 11.2 | -5.8 | -2.3 | -15.0 | 11.8
O=C(Nc1cnc2ccccc2c1)C1COc2ccccc2O1 (stereo unspecified) | 8.7 | -28.7 | -12.4 | 2.5 | 28.2* | 4.0
Cc1sc(NC(=O)c2ccco2)c(CN2CCN(c3ccccn3)CC2)c1C | -7.9 | -9.2 | 4.5 | 3.5 | 7.2 | 46.4*
C=CCn1c(-c2cccn(Cc3ccc(Cl)cc3Cl)c2=O)n[nH]c1=S | . | -8.3 | . | . | 10.4 | .
CCCOc1ccc(C(C)=O)cc1CSc1nc(O)cc(=O)[nH]1 | . | 7.6 | . | . | -7.2 | .
COc1ccccc1-c1nc(-c2ccc(Br)cc2)no1 | 3.6 | . | -3.0 | 28.6* | . | 2.6
COCCN1C(=O)c2ccccc2C(C(=O)NCCCN2CCCC2)C1c1c[nH]c2ccccc12 (stereo unspecified) | -18.8 | . | -9.4 | 7.6 | . | 37.0*
O=C(OCC1OC(n2cnc3c(N(C(=O)c4ccccc4)C(=O)c4ccccc4)ncnc32)C(O)C1F)c1ccccc1 (stereo unspecified) | . | -58.6 | . | . | 59.9* | .
COc1ccccc1N1C(=O)C2C3C=CC(C3)C2C1=O (stereo unspecified) | -6.3 | -4.2 | -5.9 | 20.6* | 3.9 | 1.3
Cc1csc(-c2cnn(-c3ccccc3)c2NC(=O)c2ccc(C(F)(F)F)cc2)n1 | . | -0.3 | . | . | 1.4 | .
CCOc1ccc(/C=N/NC(=O)COc2ccccc2-c2ccccc2)cc1 | . | 4.4 | . | . | 0.8 | .
CCOC(=O)c1c(NC(=O)CSc2nnc(C)s2)sc2c1CCC(CC)C2 (stereo unspecified) | . | -10.1 | . | . | 7.5 | .
O=C(N/N=C/c1ccncc1)c1cc2c(ccc3ccccc32)o1 | . | -14.9 | . | . | 17.6 | .
CC(Oc1ccc(Cl)cc1Cl)c1nc(-c2ccc(NC(=O)c3ccco3)cc2)no1 (stereo unspecified) | . | 0.0 | . | . | 3.3 | .
CCN(CC)S(=O)(=O)c1cccc(C(=O)N[C@H](C(=O)OCC(=O)NC(=O)NC)C(C)C)c1 | . | -15.1 | . | . | 17.5 | .
COc1ccc(-n2nnnc2SCC(=O)Nc2ccc3c(c2)OCCO3)c(OC)c1 | 101.7* | -7.2 | -13.7 | 2.6 | 6.1 | 1.1
COc1ccc(NC(=O)CSc2ccc3c4c(cccc24)C(=O)c2ccccc2-3)cc1 | . | -22.0 | . | . | 25.5* | .
CCOCCCNS(=O)(=O)c1ccc(NC(=O)c2ccccc2)cc1 | -4.9 | -6.0 | -8.3 | -17.5 | 5.4 | -3.3
COc1ccc(-c2nc(SCc3ccccc3)n(C(=O)c3ccco3)n2)cc1 | . | -5.9 | . | . | 9.3 | .
Cc1nn(-c2ccccc2)c(OC(=O)c2cccs2)c1S(=O)(=O)c1ccc([N+](=O)[O-])cc1 | . | -6.9 | . | . | 9.1 | .
CCOc1ccc(-n2c3nc4ccccc4nc3c3c(=O)n(Cc4ccco4)cnc32)cc1 | 34.4 | -16.0 | 0.2 | 0.6 | 12.4 | 9.1
OC[C@H]1O[C@@H](n2cnc3c(NC4CCCC4)ncnc32)[C@H](O)[C@@H]1O | -14.6 | . | -8.2 | 7.2 | . | 4.2
SMILES | DUSP1 inh | LYP act | Cdc25B inh | FXIIa inh mix | PTPN22 inh 2 | FXIa inh mix
Cc1csc(NC(=O)c2sc3nc(-c4cccs4)ccc3c2N)n1 | 29.0 | -4.9 | 1.6 | 5.5 | 6.8 | -0.7
CCCC(=O)Nc1nc2ccc(S(N)(=O)=O)cc2s1 | 1.1 | -10.5 | 2.6 | 22.4* | 9.0 | 3.2
O=C(CN1C(=O)c2ccccc2C1=O)Nc1ccccc1C(=O)NC1CCCCC1 | . | -5.2 | . | . | 4.5 | .
CCCCCc1nc2c(C#N)c(-c3ccc(Cl)cc3)ccn2n1 | . | -3.2 | . | . | 8.3 | .
Cc1ccc(NC(=O)Cc2nn(C)c(=O)c3ccccc23)cc1F | -8.3 | 0.8 | -6.0 | 20.4* | 1.3 | 13.7
CCCCCC1CCC(C(=O)O)CC1 (stereo unspecified) | 53.7* | -6.6 | -4.4 | 8.3 | 6.0 | -5.7
Nc1cccc2nc3ccccc3cc12 | . | -11.5 | . | . | 9.2 | .

Compound activity as filed in PubChem BioAssay.
